Experimental data as given in the supplement of paper PMC3334620.
Over roughly 33,000 sequences, “E-score (-0.5 to 0.5)” has its median near -0.0059; the highest 2% begin near 0.26. The full list was thinned out, with the highest values kept by preference.

Biological target: T1, Cin5 (UniProt P40917)
T1 sequence: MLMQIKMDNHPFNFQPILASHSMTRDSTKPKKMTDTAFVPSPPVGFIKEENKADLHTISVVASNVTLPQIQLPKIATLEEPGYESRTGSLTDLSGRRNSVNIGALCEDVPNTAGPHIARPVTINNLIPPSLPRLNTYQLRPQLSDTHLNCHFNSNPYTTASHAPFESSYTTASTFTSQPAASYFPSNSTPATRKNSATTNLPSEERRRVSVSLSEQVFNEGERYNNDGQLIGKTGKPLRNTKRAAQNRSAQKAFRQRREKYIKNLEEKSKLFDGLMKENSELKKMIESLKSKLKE
Assay: PBM E-score (8-mer binding enrichment) (E-score (-0.5 to 0.5)); higher = stronger / more preferred TF binding
Details: protein concentration: 100 nM; construct: GST-full length
Protocol: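 Universal 'all 10-mer' protein binding microarrays (Agilent AMADID 015681) probed with GST-tagged S. cerevisiae TFs (full-length or DBD) made by in vitro transcription/translation (PURExpress), about 100-200 nM. Bound TF was detected with fluorescent anti-GST. Each ungapped 8-mer (which stands for itself and its reverse complement) is scored by the PBM enrichment score (E-score), a modified Wilcoxon-Mann-Whitney statistic from -0.5 to +0.5, computed with the Universal PBM Analysis Suite. Scale: above 0.35 generally sequence-specific binding.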

Row | Sequence | PBM E-score
1 | CAATAATC | 0.233
2 | ATGATAGG | -0.0261
3 | ATATATAT | 0.146
4 | ATATACTA | 0.318
5 | ATTATCCA | 0.122
6 | ATCATAAT | 0.327
7 | CGCTTAGC | -0.0166
8 | CAGCTTAC | 0.312
9 | AATTTATA | 0.249
10 | AAACAATG | 0.196
11 | GCACTGAA | -0.0379
12 | AAGGTATA | -0.0348
13 | CGGGCGTA | -0.132
14 | GACCACTA | 0.171
15 | ATTTGATA | 0.319
16 | ACTGTTGA | -0.0374
17 | CCAAATTA | 0.187
18 | AATCATTG | 0.207
19 | AACGATAC | 0.0238
20 | CCCCTCTC | -0.318
21 | AAACTAAA | 0.199
22 | ACAATCGA | 0.0876
23 | TATAGTAA | 0.324
24 | ACAATGTG | 0.0255
25 | CAAAGAAA | 0.0585

Row | Sequence | PBM E-score
26 | AAATATAT | 0.295
27 | CCTCACGC | 0.0561
28 | AGATCATA | 0.186
29 | CAGCCGCC | -0.0669
30 | AAACATGG | 0.0681
31 | AACATTAA | 0.114
32 | GCCGTGAC | -0.0205
33 | CAACGTAA | 0.204
34 | ACTGTAAG | 0.143
35 | GCATAATA | 0.235
36 | AAAGCAGA | 0.178
37 | AACCCGAT | 0.258
38 | GCGTATTA | 0.0794
39 | ATTATTCC | 0.273
40 | AGACAATG | -0.00251
41 | CTACTTCA | -0.0153
42 | AACCTCCG | -0.183
43 | AATAAGCA | 0.176
44 | GCGACCGA | 0.0144
45 | ACATAATG | 0.204
46 | ACATTCGA | 0.0628
47 | ATACCTAT | 0.176
48 | TCTAATCA | 0.231
49 | ACGCTTAC | 0.269
50 | CGGAGGAG | -0.182

Row | Sequence | PBM E-score
51 | AATAATCT | 0.345
52 | CTCTATAC | -0.0333
53 | CGATCACG | 0.117
54 | ATATAAAT | 0.28
55 | ACTACCAG | -0.086
56 | CAGATTCC | -0.0124
57 | GACCGCCC | -0.161
58 | AAATATAC | 0.178
59 | ATGCGCAT | 0.332
60 | CGTGGTCA | -0.0679
61 | ACGTTGGC | -0.143
62 | CTAGATAA | 0.0277
63 | ATGTATTA | 0.233
64 | ACCAATAT | 0.323
65 | CAAAAATA | 0.277
66 | AATAGTAG | 0.144
67 | AAATTCAT | 0.0992
68 | CTTACGTC | 0.196
69 | CCGCGGAA | 0.272
70 | AAAGCTGA | -0.056
71 | GCCGCTCC | -0.305
72 | CCACAGAC | -0.0305
73 | ATAGATAG | 0.0352
74 | AATCAGTC | 0.0788
75 | GAGGTCCA | -0.14

Row | Sequence | PBM E-score
76 | ACATAAGG | 0.194
77 | TCAGGCAA | -0.0467
78 | GATAGATA | 0.0426
79 | ACATGGCT | -0.0786
80 | AATGCAAG | 0.00342
81 | AACAAATA | 0.278
82 | AATTCACG | -0.0153
83 | GAACGTTA | -0.104
84 | ACGTTTCG | -0.0249
85 | GACAGCTC | -0.237
86 | GTAGATAC | 0.0747
87 | ACTAATCG | 0.355
88 | CACGCGAC | -0.0294
89 | ATTGTTTG | 0.168
90 | ATATTCCG | 0.179
91 | ATTCTTAG | -0.0605
92 | ATCGCTTA | 0.0758
93 | GCGATAGA | 0.0484
94 | CGTGATTC | -0.0445
95 | CTTATTTC | 0.238
96 | ATCACCTG | 0.148
97 | CTATCAAA | 0.199
98 | CCCCATAA | 0.00568
99 | CCTAATCG | 0.155
100 | ACGGCCGA | 0.0311

Row | Sequence | PBM E-score
101 | AGTATTCA | 0.165
102 | AACGCGAA | 0.281
103 | CTAAACTC | -0.0293
104 | ATACGTAA | 0.386
105 | AGTAAGCA | 0.283
106 | GTAATAAA | 0.2
107 | CGAACAAG | -0.0215
108 | CTGTCATA | 0.0932
109 | CTATCTCA | -0.00021
110 | AACCAATA | 0.214
111 | ATTGTTAA | 0.0779
112 | AGCAGAGA | 0.0498
113 | TAGATCGA | 0.0888
114 | TGGTCGAA | -0.242
115 | ACAATTAT | 0.205
116 | AAGGGTAC | -0.137
117 | AGGGCACG | -0.206
118 | ATCGACTG | 0.101
119 | CCGCGCGC | 0.0301
120 | CGCACGGC | 0.001
121 | ATGTAATA | 0.361
122 | AGCGGTAT | 0.158
123 | CCGTAAAC | 0.072
124 | ATACAATA | 0.278
125 | ATTAACTA | 0.272

Row | Sequence | PBM E-score
126 | GAAATATC | 0.111
127 | AATTATGG | 0.156
128 | CCGTGTAC | 0.102
129 | AATGGTAA | 0.233
130 | AATCATAG | 0.291
131 | CCAGCAAG | -0.182
132 | ATTATAAT | 0.265
133 | ATACATAT | 0.318
134 | CGTCCTCC | -0.139
135 | AAACCGCA | -0.142
136 | CAATTGGC | 0.165
137 | ACTCGTGG | -0.041
138 | CATATATC | 0.102
139 | CCTATTAC | 0.0787
140 | CGACTGGA | -0.167
141 | ACTATAAC | 0.0218
142 | CGATGTAA | 0.102
143 | GTAGGGAA | 0.00147
144 | CATTATAA | 0.0881
145 | CTATTGTA | 0.13
146 | AATGGCAC | 0.00736
147 | TATCTCAA | 0.261
148 | ATCCGCGG | 0.271
149 | GTAATCAC | 0.321
150 | CCACTTAA | 0.0597

Row | Sequence | PBM E-score
151 | ACGCCCGA | -0.032
152 | CTCCACAC | -0.0294
153 | AGACCTTC | -0.134
154 | ACCTACGT | 0.0549
155 | GCCGCTAC | -0.0553
156 | TATGGTAA | 0.288
157 | GCGCTGAA | -0.2
158 | ACGCAGCC | -0.0404
159 | GTATATAC | 0.104
160 | CGGAGTGA | 0.0979
161 | AGTATTAA | 0.242
162 | CCGCGGGC | 0.0691
163 | AATAAATA | 0.293
164 | CAATCCCA | -0.0745
165 | AACACTGT | -0.0444
166 | CGAAATGA | 0.19
167 | CACCCCCC | -0.498
168 | ATAGTAAC | 0.182
169 | GTAGTCAC | -0.185
170 | ACTAATCA | 0.264
171 | AGAAGGGC | -0.254
172 | CCGGTTGC | 0.00629
